The record followed here is PubChem BioAssay (NCI).

Holding throughout (assay): NCI-60 one-dose screen, 48 h (100 = growth as untreated, 0 = no growth, -100 = all killed)
What all share (conditions): 10 µM unless noted

Experiment [1] deals with NCI-H23 lung.
The subject of experiment [2] is NCI-H226 lung.
The test system of experiment [3] is NCI-H322M lung.
The subject of experiment [4] is HOP-62 NSCLC.
For experiment [5], the system named is NCI-H460 lung.
In experiment [6] the test system is HOP-92 NSCLC.
Experiment [7] relates to A549/ATCC NSCLC.
In experiment [8] the test system is 786-0 renal.
Experiment [9] concerns COLO 205 colon.
Experiment [10] has as its system NCI-H522 lung.

About 83,000 compounds went through this panel and 20% of them were active in at least one assay; those are over-represented in the sample as a whole.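 Step 1: grow cells in 96-well plates. Step 2: add test compound at a single concentration. Step 3: incubate 48 h. Step 4: record percent growth.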 Values without a mark were called inactive. Active and inactive are the calls of the source. How the source made its calls: active means growth percent below 10; inactive means the rest.

For the compound `Cc1cc2cc3ccc(N(C)C)cc3nc2cc1N`, the growth is -25.6% (active) in experiment [1]; -28.4% (active) in experiment [2]; -5.9% (active) in experiment [3]; -39.1% (active) in experiment [4]; -70.9% (active) in experiment [5]; -4.62% (active) in experiment [6]. For the same compound, the growth was -18.7% (active) in experiment [7], 8.26% (active) in experiment [8] and -67.7% (active) in [9].
Turning to `CC1(C)CC[C@]23CC[C@]4(C)[C@H](CC[C@@H]5[C@@]6(C)CCCNC(C)(C)[C@@H]6CC[C@]54C)[C@H]2[C@H]1OC3`, the growth in experiment [1] is 41.2%; in [2], 34.8%; in experiment [3], -21.4% (active); in experiment [4] it was 27.7%; in experiment [5], -60.6% (active); in experiment [6], -37.2% (active). In addition, the growth in [7] was -45.6% (active); in experiment [8], -96.2% (active); in [9] it was -68.2% (active).
For `CCOC(=O)[C@@H](C)C[C@H](Cc1ccccc1)NC(=O)c1csc([C@@H](C[C@H](C(C)C)N(C)C(=O)[C@@H](NC(=O)[C@H]2C[C@H](O[Si](C)(C)C(C)(C)C)CCN2C)C(C)C)OC(C)=O)n1`, the growth is 17.6% [9.25 µM] in experiment [1]; -39.2% [9.25 µM] (active) in [2]; 25% [9.25 µM] in experiment [3]; 0.247% [9.25 µM] (active) in experiment [4]; -23.9% [9.25 µM] (active) in experiment [5]; -9.53% [9.25 µM] (active) in [6]. Also, the figures for the growth in [7], in experiment [8] and in experiment [9] were 7.91% [9.25 µM] (active), -5.36% [9.25 µM] (active) and -72.6% [9.25 µM] (active), respectively.
Turning to `N#CC1=C(/N=C/c2ccccc2)Oc2c(ccc3ccccc23)C1c1ccc([N+](=O)[O-])cc1` (stereo not given), the growth in experiment [1] was 80.2%; in [2], 65.3%; in [3], 93.8%; in experiment [4], 89.1%; in [5], 95.2%; in experiment [6], 88.5%. Moreover, the growth in [7] is 101%; in [8], 102%; in experiment [9] it was 109%.
`Nc1ccccc1NC(=O)c1ccc(-n2nc(-c3ccccc3)c3ccccc32)cc1`: the growth in experiment [1] was 89.1%; in experiment [2], 64.7%; in experiment [3], 83.5%; in experiment [4] it was 84.7%; in experiment [5] it was 79.3%; in experiment [6] it was 78.9%. For the same compound, the growth is 74.5% in experiment [7] and 117% in experiment [9].
`CNC(=O)c1cccc(Cn2nc(C)c(NC(=O)c3ccc(COc4ccc(C(F)(F)F)cc4C)cc3)c2C)n1`: the growth was 43.5% in [1]; 44.4% in experiment [2]; 88.9% in experiment [3]; 46% in experiment [4]; 50.8% in experiment [5]; 74.4% in experiment [6]. The growth in experiment [7] was 39.1%; in [8], 61.9%; in experiment [9], 37.3%.
With `COc1ccc(C/C(=C(\C)c2ccc(OCCN3CCCC3)cc2)c2ccc(OCCN3CCCC3)cc2)cc1`, the growth is 83.9% in [1]; 84.4% in [2]; 81.7% in experiment [3]; 80.3% in experiment [4]; 6.71% (active) in [5]; 26.4% in experiment [6]. Further, the growth in experiment [7] was 69.3%; in [8] it was 69.1%; in experiment [9], -25.8% (active).
Regarding `N#Cc1c(NC(=O)NCc2ccccc2)sc2c1CCCCC2`, the growth in [1] is 37.5%; in experiment [2] it was 22.5%; in [3], 44.9%; in experiment [4] it was 34.2%; in experiment [5], 0.445% (active); in [6] it was 44.8%. In addition, the growth in [7] is 25.5%; in experiment [8] it was 26.3%; in experiment [9] it was 2.15% (active).
As for `Oc1ccc(C(c2ccc(O)cc2)c2ccc(Br)cn2)cc1`, the growth in experiment [1] was -18.2% (active); in [2] it was -14% (active); in experiment [3] it was -27.3% (active); in [4], 77.5%; in experiment [5], 107%; in experiment [6], -0.572% (active). Further, the growth was 37.3% in [7], 89.7% in experiment [8] and 1.1% (active) in [9].
As to `CC(=O)Nc1ccc(-n2cnc3cc(-c4ccc(OCCN5CCCCC5)cc4)ccc32)cc1`, the growth was 73.2% in experiment [1]; 74.1% in experiment [2]; 104% in experiment [3]; 82.5% in [4]; 4.54% (active) in experiment [5]; 105% in [6]. The growth in experiment [7] was -3.26% (active); in [8], -40.9% (active); in [9], 107%.
In the case of `Fc1ccc(-c2cn3c(nc4ccccc43)c(-c3ccccc3)n2)cc1`, the growth is 88.5% in experiment [1]; 97.5% in experiment [2]; 109% in experiment [3]; 107% in [4]; 98.2% in experiment [5]; 68.7% in experiment [6]. The growth in experiment [7] was 91.4%; in [8], 83%; in experiment [9], 116%.
For the compound `CN(CCN(C)c1ccc(C(=N)N)cc1)c1ccc(C(=N)N)cc1`, the growth in experiment [1] was 86.3%; in experiment [2], 84%; in experiment [3] it was 93.1%; in experiment [4], 102%; in experiment [5], 92%; in [6], 35%. Besides, the growth in experiment [7] was 103%; in [8], 107%; in experiment [9], 134%.
As to `O=[N+]([O-])c1ccc(NC(=S)N/N=C/c2cc3ccccc3n3nnnc23)cc1`, the growth in experiment [1] is 30.1%; in experiment [2] it was 72%; in experiment [3] it was 51.9%; in experiment [4], 49.3%; in [5], 32.2%; in [6] it was -5.68% (active). Further, the growth is 55.6% in experiment [7], 61.6% in experiment [8] and 96.9% in [9].
In the case of `Cc1ccc(/C=C(/C#N)n2nnc3cccc(F)c32)cc1`, the growth was 4.73% (active) in [1]; 23% in experiment [2]; 16.3% in experiment [3]; -34.8% (active) in [5]; -6.05% (active) in [6]; 11.6% in experiment [10]. For the same compound, the growth in [7] is 11.5%; in experiment [8], 1.78% (active); in experiment [9], -19.5% (active).
